Test results from article PMC9911399, “Two distinct binding modes provide the RNA-binding protein RbFox with extraordinary sequence specificity”.
Residue numbers refer to the chain shown, from its start. Over roughly 16,000 sequences, “ka relative to ugcaugu” has its median near 0.0091; the highest 2% begin near 0.032. What follows is part of a selection rich in the highest values, with near analogues and random picks from the rest.

T1: RBFOX1 RRM (Homo sapiens, UniProt Q9NWB1 109-208)
T1 sequence: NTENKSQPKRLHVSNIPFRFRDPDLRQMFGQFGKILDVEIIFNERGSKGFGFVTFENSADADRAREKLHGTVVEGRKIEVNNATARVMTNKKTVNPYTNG

B1: CAACCGU (DNA:RNA)
RNA: GGGAGACCGGAAUUCAGAUUGUCCCAACCGUUUAAAUCCCGUCGUAGCCACCA
DNA 1: CAATCTGAATTCCGGTCTCCC
DNA 2: TGGTGGCTACGACGGGATT
B2: UACAUGG (DNA:RNA)
RNA: B1 RNA with C25U, A27C, C28A, C29U, U31G
DNA 1: CAATCTGAATTCCGGTCTCCC
DNA 2: TGGTGGCTACGACGGGATT
B3: UUGCUAC (DNA:RNA)
RNA: B1 RNA with C25U, A26U, A27G, C29U, G30A, U31C
DNA 1: CAATCTGAATTCCGGTCTCCC
DNA 2: TGGTGGCTACGACGGGATT
B4: GAUACGC (DNA:RNA)
RNA: B1 RNA with C25G, A27U, C28A, U31C
DNA 1: CAATCTGAATTCCGGTCTCCC
DNA 2: TGGTGGCTACGACGGGATT
B5: GGGUUUA (DNA:RNA)
RNA: GGGAGACCGGAAUUCAGAUUGUCCGGGUUUAUUAAAUCCCGUCGUAGCCACCA
DNA 1: CAATCTGAATTCCGGTCTCCC
DNA 2: TGGTGGCTACGACGGGATT
B6: GUCGGGG (DNA:RNA)
RNA: B1 RNA with C25G, A26U, A27C, C28G, C29G, U31G
DNA 1: CAATCTGAATTCCGGTCTCCC
DNA 2: TGGTGGCTACGACGGGATT
B7: CGGGUUA (DNA:RNA)
RNA: B5 RNA with G25C, U28G
DNA 1: CAATCTGAATTCCGGTCTCCC
DNA 2: TGGTGGCTACGACGGGATT
B8: GGGGUUG (DNA:RNA)
RNA: B5 RNA with U28G, A31G
DNA 1: CAATCTGAATTCCGGTCTCCC
DNA 2: TGGTGGCTACGACGGGATT
B9: GGGGGGG (DNA:RNA)
RNA: B5 RNA with U28G, U29G, U30G, A31G
DNA 1: CAATCTGAATTCCGGTCTCCC
DNA 2: TGGTGGCTACGACGGGATT
B10: CACCGGG (DNA:RNA)
RNA: B1 RNA with A27C, C29G, U31G
DNA 1: CAATCTGAATTCCGGTCTCCC
DNA 2: TGGTGGCTACGACGGGATT
B11: GGGGUUA (DNA:RNA)
RNA: B5 RNA with U28G
DNA 1: CAATCTGAATTCCGGTCTCCC
DNA 2: TGGTGGCTACGACGGGATT
B12: CGGGGGG (DNA:RNA)
RNA: B1 RNA with A26G, A27G, C28G, C29G, U31G
DNA 1: CAATCTGAATTCCGGTCTCCC
DNA 2: TGGTGGCTACGACGGGATT
B13: CGGGUUG (DNA:RNA)
RNA: B5 RNA with G25C, U28G, A31G
DNA 1: CAATCTGAATTCCGGTCTCCC
DNA 2: TGGTGGCTACGACGGGATT
B14: GUGGCCC (DNA:RNA)
RNA: B5 RNA with G26U, U28G, U29C, U30C, A31C
DNA 1: CAATCTGAATTCCGGTCTCCC
DNA 2: TGGTGGCTACGACGGGATT
B15: GGGGUGG (DNA:RNA)
RNA: B5 RNA with U28G, U30G, A31G
DNA 1: CAATCTGAATTCCGGTCTCCC
DNA 2: TGGTGGCTACGACGGGATT
B16: GGGUGUG (DNA:RNA)
RNA: B5 RNA with U29G, A31G
DNA 1: CAATCTGAATTCCGGTCTCCC
DNA 2: TGGTGGCTACGACGGGATT
B17: ACGGGUG (DNA:RNA)
RNA: B5 RNA with G25A, G26C, U28G, U29G, A31G
DNA 1: CAATCTGAATTCCGGTCTCCC
DNA 2: TGGTGGCTACGACGGGATT
B18: GGGUGGU (DNA:RNA)
RNA: B5 RNA with U29G, U30G, A31U
DNA 1: CAATCTGAATTCCGGTCTCCC
DNA 2: TGGTGGCTACGACGGGATT
B19: GGGGGUG (DNA:RNA)
RNA: B5 RNA with U28G, U29G, A31G
DNA 1: CAATCTGAATTCCGGTCTCCC
DNA 2: TGGTGGCTACGACGGGATT
B20: CGGGGUG (DNA:RNA)
RNA: B5 RNA with G25C, U28G, U29G, A31G
DNA 1: CAATCTGAATTCCGGTCTCCC
DNA 2: TGGTGGCTACGACGGGATT
B21: CCGGGUG (DNA:RNA)
RNA: B5 RNA with G25C, G26C, U28G, U29G, A31G
DNA 1: CAATCTGAATTCCGGTCTCCC
DNA 2: TGGTGGCTACGACGGGATT
B22: CGGGUGG (DNA:RNA)
RNA: B5 RNA with G25C, U28G, U30G, A31G
DNA 1: CAATCTGAATTCCGGTCTCCC
DNA 2: TGGTGGCTACGACGGGATT
B23: GGGUGUC (DNA:RNA)
RNA: B5 RNA with U29G, A31C
DNA 1: CAATCTGAATTCCGGTCTCCC
DNA 2: TGGTGGCTACGACGGGATT

target: T1, RBFOX1 RRM; assay: EMSA; HiTS-Eq, 1 nM pool, 10 min; buffer printed only for the single-RNA assays: 10 mM Tris pH 7.5, 150 mM NaCl, 3.4 mM EDTA, 0.001% NP-40, 30 C; details: tags: His6 N-terminal (pET28a); label: 5' 32P
How it was run: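 Purified RbFox RRM (wild type or mutant) was equilibrated for 10 min in 50 µL with 1 nM of a 5′-radiolabelled pool of RNA with 7 randomized nucleotides, its flanks annealed to DNA oligonucleotides, across increasing protein concentrations. Free RNA was separated by 8% native PAGE, excised, reverse-transcribed, PCR-barcoded and sequenced on an Illumina HiSeq 2500. Relative association constants came from read-count changes of each variant against the control reaction, normalised to the cognate motif.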

Q: With B1 as the binder, how does the binding signal read?
A: 0.00135 KA relative to UGCAUGU

Q: B2 was tested. Which binding signal did it give?
A: 0.0106 KA relative to UGCAUGU

Q: How did the binding signal turn out when B3 was run?
A: 0.015 KA relative to UGCAUGU

Q: With B4 as the binder, how does the binding signal read?
A: 0.012 KA relative to UGCAUGU

Q: How did the binding signal turn out when B5 was run?
A: 0.0165 KA relative to UGCAUGU

Q: Which binding signal does the source give for B6 here?
A: 0.0181 KA relative to UGCAUGU

Q: For B7, which binding signal is on record?
A: 0.0205 KA relative to UGCAUGU

Q: Which binding signal does the source give for B8 here?
A: 0.0899 KA relative to UGCAUGU

Q: Which binding signal does the source give for B9 here?
A: 0.0247 KA relative to UGCAUGU

Q: For B10, which binding signal is on record?
A: 0.00514 KA relative to UGCAUGU

Q: B11 was tested. Which binding signal did it give?
A: 0.0364 KA relative to UGCAUGU

Q: How did the binding signal turn out when B12 was run?
A: 0.0136 KA relative to UGCAUGU

Q: For B13, which binding signal is on record?
A: 0.0491 KA relative to UGCAUGU

Q: For B14, which binding signal is on record?
A: 0.0179 KA relative to UGCAUGU

Q: Which binding signal does the source give for B15 here?
A: 0.0333 KA relative to UGCAUGU

Q: Which binding signal does the source give for B16 here?
A: 0.0275 KA relative to UGCAUGU

Q: With B17 as the binder, how does the binding signal read?
A: 0.0185 KA relative to UGCAUGU

Q: How did the binding signal turn out when B18 was run?
A: 0.0199 KA relative to UGCAUGU

Q: With B19 as the binder, how does the binding signal read?
A: 0.0397 KA relative to UGCAUGU

Q: B20 was tested. Which binding signal did it give?
A: 0.0399 KA relative to UGCAUGU

Q: How did the binding signal turn out when B21 was run?
A: 0.0271 KA relative to UGCAUGU

Q: For B22, which binding signal is on record?
A: 0.0171 KA relative to UGCAUGU

Q: B23 was tested. Which binding signal did it give?
A: 0.0216 KA relative to UGCAUGU
